MITF primary = inhibitors of human MITF | AlphaScreen MITF homodimerization, bead proximity signal | 650,000 compounds, 0.91% hits | O75030 | inhibition, % at 2.6 µM; in the data active = inhibition above about 50%;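 also: 0% = vehicle wells with protein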
TEAD-YAP block = TEAD-YAP interaction inhibition; 640,000 compounds, 1.4% hits; HEK-TIYL cells, TEAD-Gal4/YAP UAS-luciferase luminescence; AID 1259422; inhibition, % at 9.12 µM; in the data active = inhibition above about 32%;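 also: 0% = median of test compound wells and 100% = reference inhibitor wells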
GPR151 ag = activates the human receptor GPR151. activation, % at 11.2 µM. PathHunter beta-arrestin GPR151 cells, luminescence. 650,000 compounds, 1% hits. Q8TDV0; in the data active = activation above about 4.9%;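 also: 0% = median of compound wells and 100% = cells with positive control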
FBW7 act = activators of human E3 ligase FBW7. AlphaScreen FBW7–phospho-cyclin E peptide binding, activator screen. normalized activity (activation), % at 26.1 µM. 650,000 compounds, 0.13% hits. AID 1259310; in the data active = normalized activity above about 1.9%;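 also: purified mutant Fbw7 with reduced substrate affinity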
Target sequence (Q969H0 whole entry, looked up): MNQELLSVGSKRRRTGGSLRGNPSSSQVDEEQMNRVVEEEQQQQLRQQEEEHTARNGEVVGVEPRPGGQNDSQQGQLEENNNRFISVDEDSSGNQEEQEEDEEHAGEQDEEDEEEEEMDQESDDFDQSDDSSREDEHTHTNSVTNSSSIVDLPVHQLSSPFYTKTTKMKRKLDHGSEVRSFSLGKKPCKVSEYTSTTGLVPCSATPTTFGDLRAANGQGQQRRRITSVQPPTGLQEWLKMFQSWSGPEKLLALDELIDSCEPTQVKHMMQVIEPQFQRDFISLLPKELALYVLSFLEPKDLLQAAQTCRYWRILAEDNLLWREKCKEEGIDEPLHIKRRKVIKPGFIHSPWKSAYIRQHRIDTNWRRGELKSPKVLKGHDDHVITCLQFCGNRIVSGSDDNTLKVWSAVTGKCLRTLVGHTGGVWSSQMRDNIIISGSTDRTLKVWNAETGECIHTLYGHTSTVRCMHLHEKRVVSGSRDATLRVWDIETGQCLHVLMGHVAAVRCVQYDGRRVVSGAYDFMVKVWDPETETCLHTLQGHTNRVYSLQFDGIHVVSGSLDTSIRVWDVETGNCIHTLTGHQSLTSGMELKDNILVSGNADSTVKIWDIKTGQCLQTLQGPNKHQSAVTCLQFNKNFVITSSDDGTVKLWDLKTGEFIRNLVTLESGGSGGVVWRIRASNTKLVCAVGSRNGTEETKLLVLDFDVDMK
* marks the source's active call; other numbers are inactive results. Shown are actives, neighbours in structure and some others; about 3.4% of the full set was active somewhere.

How did Nc1sc2ccccc2[n+]1CC(=O)c1ccccc1 do in these assays?
MITF primary: 24.6; TEAD-YAP block: 74.7*; GPR151 ag: -8.7; FBW7 act: 2.4*

How did COc1cc2nc3c4ccccc4n(C(C)C)c3nc2cc1OC do in these assays?
MITF primary: -49.0; TEAD-YAP block: 1.7; GPR151 ag: -1.8; FBW7 act: 3.7*

How did O=C1CCC(CCC(=O)N2CCN(c3ncnc4ccccc34)CC2)(Cc2ccsc2)N1 (configuration not stated) do in these assays?
MITF primary: -17.7; TEAD-YAP block: -1.2; GPR151 ag: 4.4; FBW7 act: 0.2

How did CC(=O)CCc1ccc(OCCCCN2CCN(C)CC2)cc1 do in these assays?
MITF primary: -5.0; TEAD-YAP block: 4.8; GPR151 ag: 0.6; FBW7 act: -0.1

Results for Cc1cc(N2CCCCC2)nc(NCCNC(=O)c2ccco2)n1 ?
MITF primary: -8.1; TEAD-YAP block: 40.6*; GPR151 ag: 1.5; FBW7 act: -0.1

Results for O=C(Cn1cnc2scc(-c3ccc4ccccc4c3)c2c1=O)NCc1ccccc1 ?
MITF primary: 5.9; TEAD-YAP block: 36.6*; GPR151 ag: -0.6; FBW7 act: 0.6

How did CCCCN(C)c1ccc(C(N)=O)cc1[N+](=O)[O-] do in these assays?
MITF primary: 10.7; TEAD-YAP block: 2.9; GPR151 ag: -1.4; FBW7 act: 0.0

What do the screens show for `CC(C)n1cnc2c(N)nc(N3CCOCC3)nc21`?
MITF primary: -2.1; TEAD-YAP block: -5.6; GPR151 ag: 0.6; FBW7 act: 0.1

How did O=C(CN1C(=O)c2ccccc2C1=O)N1CCN(c2ccc(F)cc2)CC1 do in these assays?
MITF primary: 26.0; TEAD-YAP block: -3.2; GPR151 ag: -1.5; FBW7 act: 2.0*

What do the screens show for `COc1ccc(-c2nc(NC3CC3)c3ncn(-c4ccccc4)c3n2)cn1`?
MITF primary: 18.5; TEAD-YAP block: 47.6*; GPR151 ag: -1.0; FBW7 act: 0.3

Results for CCn1ccc2ccc(OC)cc2c1=O ?
MITF primary: 16.1; TEAD-YAP block: -9.6; GPR151 ag: -0.8; FBW7 act: 2.1*

How did Ic1ccccc1/C=N/Nc1nc2ccccc2[nH]1 do in these assays?
MITF primary: -7.5; TEAD-YAP block: -42.6; GPR151 ag: 0.3; FBW7 act: 0.0

What do the screens show for `COc1ccc(NC(=O)c2cnn(-c3ccccc3)c2NC(=O)c2ccccc2F)cc1`?
MITF primary: -10.2; TEAD-YAP block: 0.8; GPR151 ag: -0.2; FBW7 act: 0.1

What do the screens show for `Cc1ccc(S(=O)(=O)N2CCCCC2CCNC(=O)C(=O)NCc2ccco2)cc1` (configuration not stated)?
MITF primary: -3.6; TEAD-YAP block: 41.5*; GPR151 ag: -1.2; FBW7 act: 0.4

How did CCc1ccc(S(=O)(=O)N(C(C)=O)c2ccc3oc(C)c(C(=O)OC)c3c2)cc1 do in these assays?
MITF primary: 1.3; TEAD-YAP block: 48.8*; GPR151 ag: 0.9; FBW7 act: 0.0

How did Cn1nc(C(C)(C)C)cc1C(=O)NCc1ccc2c(c1)CCO2 do in these assays?
MITF primary: -3.2; TEAD-YAP block: 42.4*; GPR151 ag: -0.2; FBW7 act: 0.8

What do the screens show for `Cc1ccc(NC(=S)N(Cc2ccccc2)Cc2cccs2)cc1C`?
MITF primary: -7.1; TEAD-YAP block: 57.0*; GPR151 ag: 0.9; FBW7 act: 0.3

Results for CC1CC(C)CN(C(=O)C2CCN(S(=O)(=O)N3CCOCC3)CC2)C1 (configuration not stated) ?
MITF primary: 2.9; TEAD-YAP block: 2.1; GPR151 ag: -0.3; FBW7 act: -0.1

How did Clc1ccccc1Nc1ncnc2ccc(Br)cc12 do in these assays?
MITF primary: 6.8; TEAD-YAP block: -5.3; GPR151 ag: -0.4; FBW7 act: -0.1

Results for Cc1ccc(-n2nc3c(c2NC(=O)c2ccc(S(=O)(=O)N4CCCC4)cc2)CS(=O)(=O)C3)c(C)c1 ?
MITF primary: 24.6; TEAD-YAP block: -1.8; GPR151 ag: 4.0; FBW7 act: 0.1

Results for NC(=O)COC(=O)c1ccc(S(=O)(=O)N2CCCc3ccccc32)cc1 ?
MITF primary: 1.0; TEAD-YAP block: -2.1; GPR151 ag: 1.0; FBW7 act: 0.0

Results for COc1ccc(N/C=C/C(=O)c2cc(OC)c(OC)c(OC)c2)cc1 ?
MITF primary: 15.1; TEAD-YAP block: 42.0*; GPR151 ag: -1.3; FBW7 act: 0.2

What do the screens show for `CCOCCn1c(=NC(=O)c2ccccc2[N+](=O)[O-])sc2cc(OC)c(OC)cc21`?
MITF primary: 7.9; TEAD-YAP block: -13.4; GPR151 ag: -1.5; FBW7 act: -0.1

How did Cc1cccc(C(=O)/C(C#N)=N/Nc2c(C)n(C)n(-c3ccccc3)c2=O)c1 do in these assays?
MITF primary: 38.2; TEAD-YAP block: 42.0*; GPR151 ag: 0.3; FBW7 act: -2.1

What do the screens show for `CCn1c(-c2ccc(Cl)cc2)csc1=Nc1cccc(C)c1C`?
MITF primary: -5.8; TEAD-YAP block: -6.0; GPR151 ag: -0.1; FBW7 act: 0.0

What do the screens show for `COC(=O)c1ccc(-c2cnc3ccc(NC4CCC(O)CC4)nn23)cc1` (configuration not stated)?
MITF primary: -4.4; TEAD-YAP block: 41.3*; GPR151 ag: 0.7; FBW7 act: -0.4

What do the screens show for `Cc1ccc(C)c(C2=NN(c3nc(-c4cc(C)ccc4C)cs3)C(c3cccc([N+](=O)[O-])c3)C2)c1` (configuration not stated)?
MITF primary: -0.8; TEAD-YAP block: -3.6; GPR151 ag: 0.2; FBW7 act: 0.0

How did Fc1cnc(N/N=C/c2cccs2)nc1N1CCOCC1 do in these assays?
MITF primary: 7.8; TEAD-YAP block: 44.7*; GPR151 ag: -4.2; FBW7 act: 0.1

What do the screens show for `CCOc1ccc(/C=C/C(=O)Nc2ccccc2)cc1`?
MITF primary: 2.1; TEAD-YAP block: 51.2*; GPR151 ag: -8.7; FBW7 act: 0.4

How did Clc1ccc(Nc2nc(NCc3ccco3)c3ccccc3n2)cc1 do in these assays?
MITF primary: -2.8; TEAD-YAP block: 0.3; GPR151 ag: 0.5; FBW7 act: -0.1

Screens: PubChem BioAssay, The Scripps Research Institute Molecular Screening Center
